The results in this text go back to PubChem BioAssay (NCATS).

Inconclusive results are not listed. Activity calls are given as the source filed them. Calls come from the whole dose curve; as a rule, active = well fitted cell-killing curve with a large enough effect; inconclusive = small, poorly fitted or top-dose-only effect; inactive = no such curve, though single readings can be large or run the other way.
% is set by controls: 0 for no effect and ±100 for the full control effect; potency is the fitted concentration of half-maximal effect.

A short description of this experiment: qHTS of pediatric cancer cell lines to identify multiple opportunities for drug repurposing: Primary screen for A673 cells (AID 1347092). Note: nearly all actives have a fitted effect of over 45% in size. The following applies: A673 Ewing sarcoma viability, CellTiter-Glo ATP luminescence, 48 h; series mostly up to 46 µM; activity change, negative = cytotoxic: at the top concentration. The source says: Drug repurposing or repositioning has been offered as a strategy for drug development in oncology programs. This approach has special potential for childhood cancers and other rare or orphan diseases, where the expected return on new drug development has been a disincentive to pharmaceuticals. […] In this project we exploit the poly-pharmacology of drugs to discover new indications via phenotypic screening of a panel of 19 well-characterized cell lines derived from solid tumors seen in children and adolescents. The goal is to identify approved drugs with previously unrecognized anticancer properties that has the potential to reveal new mechanisms and biological processes involved in carcinogenesis or drug resistance. We employed a titration-based paradigm (quantitative high-throughput screening or qHTS), where all compounds were tested at multiple concentrations for their effect on cell viability. Concentration-response curves (CRCs) were derived directly from the primary screen, and both potency and efficacy values were used to identify compounds with robust bioactivity profiles. We screened the NIH Chemical Genomics Center (NCGC) Pharmaceutical Collection (NPC) and Mechanism Interrogation Plate (MIPE) small molecule collections of approved and investigational compounds against these cell lines; and measured metabolically active cells after 48 hours of compound treatment as a proxy for cell viability. […] Assay Submitter: Nathalia J. Martinez, National Center for Advancing Translational Sciences, National Institutes of Health, Rockville, MD, USA; email: natalia.martinez@nih.gov. Shen, M et al. Quantitative high-throughput phenotypic screening of pediatric cancer cell lines identifies multiple opportunities for drug repurposing. Oncotarget 2017 Dec 19;9(4):4758-4772. PMID 29435139.
The cells were obtained from University of North Carolina (UNC), Pediatric Preclinical Testing Program (PPT), and Coriell Institute (CI). qHTS cell viability assay: Cells were assayed in growth media at a density of 500-1,000 cells/well. Five microliters of cells were dispensed into 1,536-well, white, solid-bottom, TC-treated plates (Greiner Bio One) using a multidrop dispenser and incubated at 37 degrees C, 5% CO2, under a humidified atmosphere for 5 hours. Twenty-three nanoliters of compounds and controls (neutral control DMSO or positive control bortezomib at final concentration of 2.3 uM) were subsequently transferred by Kalypsys pintool. For primary screens, the MIPE collection was tested at 11-point dilutions (final concentrations range from 0.78 nM to 46 µM) and the NPC collection at 8-point dilutions (final concentrations range from 0.59 nM to 46 µM). Compounds tested in follow-up screens were assayed at 11-point dilutions. Cells were incubated for 48 hours, followed by addition of 3 uL of CellTiter-Glo (Promega). After a 15min incubation at room temperature, samples were analyzed for luminescence intensity using a ViewLux High-throughput CCD imager equipped with clear filters.
Turning to `C[C@]12C[C@H](O)[C@H]3[C@@H](CCC4=CC(=O)CC[C@@]43C)[C@@H]1CC[C@@H]2C(=O)CO`, the “activity change, negative = cytotoxic” value is 12.1% (inactive).

For `CCOC(=O)c1ccc(O)cc1`, the “activity change, negative = cytotoxic” value is 9.32% (inactive).

On to `NCCNCCNCCN`, for which the “activity change, negative = cytotoxic” value was -4.18% (inactive).

Turning to `C#CCN(C)Cc1ccccc1`, the “activity change, negative = cytotoxic” value was 17.1% (inactive).

On to `NCCNCCNCCNCCN`, for which the activity change, negative = cytotoxic was 0.711% [at 9.22 µM] (inactive).

Take `CC(=O)O[C@@]12CO[C@@H]1C[C@H](O)[C@@]1(C)C(=O)[C@H](O)C3=C(C)[C@@H](OC(=O)[C@H](O)[C@@H](NC(=O)OC(C)(C)C)c4ccccc4)C[C@@](O)([C@@H](OC(=O)c4ccccc4)[C@H]21)C3(C)C`: the Potency is 0.001 µM (active).

Consider `C=CCn1c(=O)n([C@@H]2O[C@H](CO)[C@@H](O)[C@H]2O)c2nc(N)[nH]c(=O)c21`, for which the “activity change, negative = cytotoxic” value was -1.76% (inactive).

Regarding `CC(COc1ccccc1)NC(C)C(O)c1ccc(O)cc1` (stereo not given), the “activity change, negative = cytotoxic” value was 3.06% (inactive).

Take `O=c1cc[nH]c(=O)[nH]1`: the “activity change, negative = cytotoxic” value is 12.9% (inactive).

Consider `C[C@]12CC[C@@H]3c4ccc(O)cc4CC[C@H]3[C@@H]1CC[C@@H]2OC(=O)CCC1CCCC1`, for which the “activity change, negative = cytotoxic” value was -5.38% (inactive).

As to `N[C@@H](CSSC[C@H](N)C(=O)O)C(=O)O`, the activity change, negative = cytotoxic is -1.55% [at 0.597 µM] (inactive).

As to `NC1CCN(c2cccc(Cl)n2)CC1`, the “activity change, negative = cytotoxic” value is 6.13% (inactive).

Turning to `CC1CC(OC(=O)C(O)c2ccccc2)CC(C)(C)N1C` (stereo not given), the “activity change, negative = cytotoxic” value is 14% (inactive).

Turning to `CC(O)COc1ccccc1` (stereo not given), the “activity change, negative = cytotoxic” value is 13.6% (inactive).

Regarding `Cc1cc(O)cc2c1O[C@](C)(CCC[C@H](C)CCC[C@H](C)CCCC(C)C)CC2`, the “activity change, negative = cytotoxic” value was 6.17% (inactive).

For the molecule `CCOC(=O)[C@H](CCc1ccccc1)N[C@@H](C)C(=O)N1C(=O)N(C)C[C@H]1C(=O)O`, the “activity change, negative = cytotoxic” value is 158% (inactive).

Consider `CC1(C)S[C@@H]2[C@H](NC(=O)Cc3ccccc3)C(=O)N2[C@H]1C(=O)O` (tested in a mixture with another compound), for which the “activity change, negative = cytotoxic” value was 1.56% (inactive).

With `CCCCN1CCCC[C@H]1C(=O)Nc1c(C)cccc1C`, the “activity change, negative = cytotoxic” value is -18.5% (inactive).

Consider `Nc1ccc(S(=O)(=O)Nc2nccs2)cc1`, for which the “activity change, negative = cytotoxic” value is 14.1% (inactive).

`CC1=C(CC(=O)O)c2cc(F)ccc2/C1=C\c1ccc(S(C)(=O)=O)cc1`: the “activity change, negative = cytotoxic” value is -21.5% (inactive).

Regarding `CCN(CC)CCNC(C(=O)OCCC(C)C)c1ccccc1` (stereo not given), the “activity change, negative = cytotoxic” value was 4.93% (inactive).

As for `OC[C@H]1O[C@@H](O[C@@H]2[C@@H](CO)O[C@](O)(CO)[C@H]2O)[C@H](O)[C@@H](O)[C@H]1O`, the “activity change, negative = cytotoxic” value was 0.699% (inactive).

Regarding `CN1CCCCC1CCN1c2ccccc2Sc2ccc(S(C)=O)cc21` (stereo not given), the “activity change, negative = cytotoxic” value is -19.9% (inactive).

Consider `CC(C)C(=O)c1c(C(C)C)nn2ccccc12`, for which the “activity change, negative = cytotoxic” value is 5.09% (inactive).

For the molecule `Cc1cc2nc3c(=O)[nH]c(=O)nc-3n(C[C@H](O)[C@H](O)[C@H](O)CO)c2cc1C`, the “activity change, negative = cytotoxic” value is 2.21% [at 16.1 µM] (inactive).

With `CC1(C)CO[C@@H](CC(=O)O)CN1`, the “activity change, negative = cytotoxic” value was 7.61% (inactive).

For the molecule `O=S(=O)(O)c1cc(I)c(O)c2ncccc12`, the “activity change, negative = cytotoxic” value is -3.17% (inactive).

As for `Oc1cn2c(n1)Nc1ccc(Cl)c(Cl)c1C2`, the “activity change, negative = cytotoxic” value was 7.48% [at 16.1 µM] (inactive).

As to `NS(=O)(=O)c1cc2c(cc1Cl)NC(CSCc1ccccc1)=NS2(=O)=O`, the “activity change, negative = cytotoxic” value was 1.61% (inactive).

`C[C@@H]1CCN(C(=O)[C@H](CCCN=C(N)N)NS(=O)(=O)c2cccc3c2NC[C@H](C)C3)[C@@H](C(=O)O)C1`: the “activity change, negative = cytotoxic” value is 3.83% (inactive).

Turning to `CCCOC(=O)c1ccccc1`, the “activity change, negative = cytotoxic” value was -7.69% (inactive).

Take `C[C@H]1O[C@H](O[C@H]2[C@H](O)[C@@H](O)[C@@H](O[C@H]3[C@H](O)[C@@H](O)[C@H](O)O[C@@H]3CO)O[C@@H]2CO)[C@H](O)[C@@H](O)[C@@H]1N[C@H]1C=C(CO)[C@@H](O)[C@H](O)[C@H]1O`: the “activity change, negative = cytotoxic” value is 1.12% (inactive).

As to `O=C(O)c1ccccc1-c1ccc(C(F)(F)F)cc1`, the “activity change, negative = cytotoxic” value was 5.34% (inactive).

Consider `CC(=O)Oc1ccc(C2(c3ccc(OC(C)=O)cc3)C(=O)Nc3ccccc32)cc1`, for which the “activity change, negative = cytotoxic” value is -22.2% (inactive).

On to `CCCn1cnc2c1c(=O)n(CCCCC(C)=O)c(=O)n2C`, for which the “activity change, negative = cytotoxic” value is 10.2% (inactive).

`CN(C)CC[C@@H](c1ccc(Cl)cc1)c1ccccn1`: the “activity change, negative = cytotoxic” value was -2.66% (inactive).

On to `CN(N=O)C(=O)N[C@@H]1[C@@H](O)[C@H](O)[C@@H](CO)O[C@@H]1O`, for which the “activity change, negative = cytotoxic” value is -1.66% (inactive).

For `OCCN1CCN(CCCN2c3ccccc3Sc3ccc(Cl)cc32)CC1`, the Potency is 21.1 µM (active).

Consider `CSc1ccc2c(c1)N(CCC1CCCCN1C)c1ccccc1S2` (stereo not given), for which the Potency was 21.1 µM (active).

On to `O=c1[nH]cnc2c1ncn2[C@@H]1O[C@H](CO)[C@@H](O)[C@H]1O`, for which the “activity change, negative = cytotoxic” value was 9.62% (inactive).
